Active and inactive are the calls of the source. How the calls were made is not given here.
Tested on: Aerobactin synthetase IucA (Klebsiella pneumoniae, hypervirulent)
Experiment: IucA enzyme inhibition, biochemical, LOPAC library, absorbance readout (AID 1346212);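 further: 100% = no compound wells and 0% = no enzyme wells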
Details: IucA enzyme assay, absorbance (OD) readout; hits give low values;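 tested at 8 µM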

SMILES | remaining activity
O=C1NCN(c2ccccc2)C12CCN(CCCC(c1ccc(F)cc1)c1ccc(F)cc1)CC2 | 104% (inactive)
NC(=S)c1ccc[n+]([C@@H]2O[C@@H](COP(=O)([O-])OP(=O)(O)OC[C@H]3O[C@@H](n4cnc5c(N)ncnc54)C(OP(=O)(O)O)[C@H]3O)C(O)C2O)c1 (stereo not given in full) | 97.1% (inactive)
Oc1ccc(C2CNCCc3c2cc(O)c(O)c3Cl)cc1 (stereo not given) | 94.3% (inactive)
CNC(=O)[C@H]1O[C@@H](n2cnc3c(NCc4ccc(N)cc4)ncnc32)[C@H](O)[C@@H]1O | 119% (inactive)
CC(C)NCC(O)COc1ccc(CCOCC2CC2)cc1 (stereo not given) | 123% (inactive)
COc1ccccc1CNCCCCCCNCCCCCCCCNCCCCCCNCc1ccccc1OC | 91.3% (inactive)
CCCCCC(O)CCCC(=O)O (stereo not given) | 101% (inactive)
CC(N)=NCCCC[C@@H](N)C(=O)O | 124% (inactive)
N[C@@H](Cc1cnc[nH]1)C(=O)O | 113% (inactive)
Nc1ncnc2c1ncn2C1CCCC1 | 120% (inactive)
Cn1c(=O)c2[nH]c(-c3ccc(S(=O)(=O)O)cc3)nc2n(C)c1=O | 117% (inactive)
COc1ccc(NC=O)c(C(=O)CCNC(C)=O)c1 | 95% (inactive)
CC(C)C[C@H](NC(=O)[C@@H](O)[C@H](N)Cc1ccccc1)C(=O)O | 108% (inactive)
Cn1c(=O)[nH]c2ncn(C)c2c1=O | 113% (inactive)
CCCCC/C=C\C[C@@H](O)/C=C/c1cccc(C[C@@H](O)CCCCO)n1 | 92.2% (inactive)
CC[N+](C)(C)Cc1ccccc1Br | 108% (inactive)
Nc1nc2ccc(OC(F)(F)F)cc2s1 | 98.9% (inactive)
N=C(N)SCCc1ccc(CCSC(=N)N)cc1 | 102% (inactive)
COc1ccc(CCn2nnnc2C2(c3ccc(C)cc3)CC2)cc1 | 115% (inactive)
N#C/C(=C\c1ccc(O)c(O)c1)C(=O)NCCCNC(=O)/C(C#N)=C/c1ccc(O)c(O)c1 | 98.2% (inactive)

SMILES | remaining activity
COc1cccc(-c2cc(=O)c3ccccc3o2)c1N | 95.7% (inactive)
O=C(O)Cc1ccc(O)c(O)c1 | 107% (inactive)
OCCN1CCN(CC/C=C2/c3ccccc3Sc3ccc(C(F)(F)F)cc32)CC1 | 105% (inactive)
c1ccc2nc(C3=NCCN3)ccc2c1 | 121% (inactive)
CNCCNS(=O)(=O)c1cccc2cnccc12 | 102% (inactive)
CNC(=O)c1cc2c(cn1)[nH]c1ccccc12 | 97.3% (inactive)
CCCCCCCCCCCCCCCC(=O)NCC(COP(=O)([O-])OCC[N+](C)(C)C)OCC (stereo not given) | 74.4% (inactive)
Cc1ccc(S(=O)(=O)/C=C/C#N)cc1 | 100% (inactive)
Nc1nc2ccc(Cl)cc2c2nc(-c3ccco3)nn12 | 104% (inactive)
C#CC(N)CCC(=O)O (stereo not given) | 122% (inactive)
CCCn1c(=O)c2[nH]c(-c3ccc(OCC(=O)NCCN)cc3)nc2n(CCC)c1=O | 109% (inactive)
CCOC(=O)C1=C(C)NC(C)=C(C(=O)OC)C1c1cccc([N+](=O)[O-])c1 (stereo not given) | 112% (inactive)
COC(=O)Nc1nc2ccc(C(=O)c3cccs3)cc2[nH]1 | 117% (inactive)
C[C@]12CC[C@@H]3c4ccc(O)cc4C[C@@H](CCCCCCCCCS(=O)CCCC(F)(F)C(F)(F)F)[C@H]3[C@@H]1CC[C@@H]2O (stereo not given in full) | 115% (inactive)
CC(C)(C)c1cc(/C=C(\C#N)C(N)=S)cc(C(C)(C)C)c1O | 97.1% (inactive)
O=c1oc(Cl)c(Cl)c2ccccc12 | 92.9% (inactive)
CN(C)CC[C@@H](c1ccc(Cl)cc1)c1ccccn1 | 117% (inactive)
C[N+](C)(C)CC=O | 101% (inactive)
N#CC(=C(/N)Sc1ccccc1N)/C(C#N)=C(\N)Sc1ccccc1N | 104% (inactive)
NCCNC(=O)c1ccc(Cl)cc1 | 88.1% (inactive)

Reference: PubChem BioAssay
